Experimental data reported in PubChem BioAssay (NCI).
About 79,000 compounds went through this panel and 15% of them were active in at least one assay; those are over-represented in the sample as a whole. A number with no mark means an inactive call. The source made the active and inactive calls. No stated cut-off is given here; in the data, active means growth inhibition above about 70%; inactive means the rest.

Tests used:
[1] = NCI Yeast Anticancer Drug Screen. Data for the rad50 strain (AID 155);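 further: 0% = growth of vehicle-only cultures of the same strain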; settings: S. cerevisiae rad50 strain growth inhibition, stronger effect = higher value
Outline: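 Vehicle-treated cultures provide the reference for the growth inhibition reported for compound-exposed, repair-deficient yeast.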

[2] = NCI Yeast Anticancer Drug Screen. Data for the mec2-1 strain (AID 157); settings: S. cerevisiae mec2-1 strain, stronger effect = higher value
Outline: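 Yeast mec2-1 mutant treated with compound. Readout: growth inhibition vs vehicle controls.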

[3] = NCI Yeast Anticancer Drug Screen. Data for the sgs1 mgt1 strain (AID 161);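 further: 0% = growth of cultures given vehicle only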; settings: S. cerevisiae sgs1 mgt1 strain, stronger effect = higher value
Outline: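 Test agents were incubated with a DNA-repair-mutant yeast strain. Growth was then read and compared against vehicle-treated controls.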

[4] = NCI Yeast Anticancer Drug Screen. Data for the cln2 rad14 strain (AID 165);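 further: 0% = growth equal to vehicle treated cultures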; settings: S. cerevisiae cln2 rad14 strain, stronger effect = higher value
Outline: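 cln2 rad14 yeast strain; compound exposure; growth inhibition read vs vehicle controls.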

[5] = NCI Yeast Anticancer Drug Screen. Data for the bub3 strain (AID 167); settings: S. cerevisiae bub3 mutant strain, stronger effect = higher value
Outline: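 Mutant yeast screening strain plus compound; vehicle-treated cultures serve as the 0% inhibition reference.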

[6] = NCI Yeast Anticancer Drug Screen. Data for the mlh1 rad18 strain (AID 175); settings: S. cerevisiae mlh1 rad18 strain growth inhibition, stronger effect = higher value
Outline: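 Yeast w/ defined DNA-repair lesions; compound exposure; growth vs vehicle controls → % inhibition.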

[7] = at 5.0 µM (retest, dose inferred, filed as 0.5)
[8] = at 50.0 µM (retest, dose inferred, filed as 5.0)

Row | SMILES | growth inhibition [1, 7] | growth inhibition [1, 8] | growth inhibition ([1]; at 50.0 µM) | growth inhibition [2, 7] | growth inhibition [2, 8] | growth inhibition ([2]; at 50.0 µM) | growth inhibition [3, 7] | growth inhibition [3, 8] | growth inhibition ([3]; at 50.0 µM) | growth inhibition [4, 7] | growth inhibition [4, 8] | growth inhibition ([4]; at 50.0 µM) | growth inhibition [5, 7] | growth inhibition [5, 8] | growth inhibition ([5]; at 50.0 µM) | growth inhibition [6, 7] | growth inhibition [6, 8] | growth inhibition ([6]; at 50.0 µM)
1 | CSc1cc(-c2cc3ccccc3o2)oc(=O)c1C#N | 6% | -8% | -1.6% | -1% | -10% | -6.6% | 3% | -11% | -24.4% | -9% | -6% | -4.5% | -5% | -8% | 40.1% | -4% | -11% | -23.9%
2 | C/C(CCC1CCc2ccccc2C1)=N\NC(N)=O (configuration not stated) | -11% | -8% | 32.2% | -4% | 0% | 12.3% | 1% | 5% | 6.2% | -42% | -13% | -1.45% | 0% | -2% | 11.4% | -8% | -10% | -6.5%
3 | CC(C)=CCC/C(C)=C/CC/C(C)=C/CC/C=C(\C)CC/C=C(\C)CCC[N+](C)(C)[O-] | 14% | 90% (active) | 98.9% (active) | 17% | 91% (active) | 99.4% (active) | 46% | 94% (active) | 99.2% (active) | 5% | 59% | 98.4% (active) | 16% | 95% (active) | 98.8% (active) | 13% | 73% (active) | 99.1% (active)
4 | O=C(OCCCN1CCCC1)C(c1ccccc1)C1CCCCC1 (configuration not stated) | 20% | 67% | 63.8% | 9% | 87% (active) | 52.4% | 23% | 91% (active) | 85.9% (active) | 13% | 81% (active) | 79.8% (active) | 33% | 91% (active) | 54.4% | 42% | 95% (active) | 80.2% (active)
5 | OC(CC(CC(O)(C(F)(F)Cl)C(F)(F)Cl)=NNc1ccccc1)(C(F)(F)Cl)C(F)(F)Cl | 87% (active) | 99% (active) | 99% (active) | 91% (active) | 99% (active) | 99.2% (active) | 79% (active) | 98% (active) | 99.3% (active) | 83% (active) | 99% (active) | 99.2% (active) | 52% | 99% (active) | 99% (active) | 93% (active) | 99% (active) | 99% (active)
6 | N#CCc1nc(Cl)cc(Cl)n1 | 2% | 29% | 31.9% | 12% | 59% | 81.6% (active) | 2% | 24% | 19.8% | 4% | 12% | 9.7% | -4% | 2% | 5.05% | 3% | 27% | 15.9%
7 | Cc1ccc(C(=O)/C(Cl)=N/O)cc1 | 32% | 99% (active) | 98.8% (active) | 10% | 100% (active) | 99.1% (active) | 13% | 100% (active) | 97.8% (active) | 0% | 99% (active) | 78.7% (active) | 3% | 99% (active) | 98.8% (active) | 27% | 99% (active) | 98.5% (active)
8 | O=C1Oc2ccccc2C(=O)/C1=C/N1C(=O)/C(=C/c2ccccc2)NC1=S | -23% | 31% | 66.7% | -25% | 27% | 43.3% | -15% | 42% | 71.7% (active) | 4% | 37% | 60.6% | -6% | 45% | 53.5% | -33% | 40% | 54%
9 | CCC(O)C(O)(c1ccccc1)c1nc2ccccc2s1 (configuration not stated) | -9% | 15% | 6.75% | 5% | 11% | 5.9% | -7% | 23% | 14% | 7% | 9% | 2.2% | -7% | -12% | -2.65% | 0% | 15% | 15.1%
10 | CCOC(=O)/C=C(\NC1CC(OC2C[C@](O)(C(C)=O)Cc3c(O)c4c(c(O)c32)C(=O)c2c(OC)cccc2C4=O)OC(C)C1O)C(=O)OCC (some centres not stated) | 44% | 95% (active) | 68.8% | 28% | 97% (active) | 74.3% (active) | 40% | 95% (active) | 90.5% (active) | 44% | 92% (active) | 88.7% (active) | 43% | 97% (active) | 87.5% (active) | 34% | 96% (active) | 87.5% (active)
11 | Cc1cc(NCCCCCCCCCC[n+]2c(C)cc(N)c3ccccc32)c2ccccc2n1 | 71% (active) | 99% (active) | 89.8% (active) | 94% (active) | 99% (active) | 92.2% (active) | 97% (active) | 99% (active) | 91.5% (active) | 95% (active) | 99% (active) | 90% (active) | 96% (active) | 99% (active) | 90.9% (active) | 95% (active) | 99% (active) | 90.6% (active)
12 | C=C(Cl)C(=NC(C)(C)C)Nc1ccccc1Cl | 21% | 42% | 66.4% | 14% | 35% | 59.5% | 16% | 40% | 63.1% | 31% | 33% | 50.8% | 14% | 32% | 53.2% | 27% | 53% | 85.8% (active)
13 | Cc1ccc(C2COc3cc(O)c(O)cc3C2)cc1 (configuration not stated) | 29% | 99% (active) | 99.5% (active) | 33% | 99% (active) | 99.6% (active) | 32% | 99% (active) | 99.5% (active) | 11% | 99% (active) | 96.2% (active) | 32% | 99% (active) | 99.6% (active) | 51% | 99% (active) | 99.4% (active)
14 | CCCC(=O)Oc1ccc([N+](=O)[O-])cc1 | 4% | 23% | 28.4% | 2% | 13% | 29% | -1% | 8% | 11.1% | 2% | 6% | 34.9% | 4% | 12% | 4.5% | 4% | 13% | 13.1%
15 | COc1cc(C2CC(C)(OC)Oc3cc4c(cc32)OCO4)cc(OC)c1O (configuration not stated) | 1% | 55% | 14.9% | 2% | 16% | -5.5% | -3% | 50% | 28.8% | 12% | 37% | 4.55% | 10% | 55% | -2.1% | 0% | 63% | 31.2%
16 | CCOC(=O)/C(=N/NS(=O)(=O)c1c(C)cc(C)cc1C)c1ccco1 | -2% | 13% | 64.6% | -2% | 25% | 45.5% | 2% | 41% | 50.4% | 0% | -4% | 38.3% | 1% | 29% | 79.8% (active) | 4% | 34% | 80.7% (active)
17 | CCCCCCCCNC(=O)C(Cl)Cl | 3% | 17% | -6.1% | -27% | 11% | 2.6% | 0% | 10% | 40% | 12% | -11% | -10.6% | 37% | 84% (active) | 70.4% (active) | 4% | 17% | -3.2%
18 | CCCN(CCC)C(=O)CCC(C)=O | 0% | -3% | -13.8% | 1% | 2% | -7.5% | 1% | -1% | -23.8% | -7% | 3% | 41.5% | -1% | -3% | -18.4% | 1% | -3% | 17.1%
19 | Oc1ccc(Cc2cccc(Br)c2)c(O)c1 | -2% | 99% (active) | 99.3% (active) | -4% | 99% (active) | 99.3% (active) | -2% | 99% (active) | 99.3% (active) | -9% | 99% (active) | 99.2% (active) | -3% | 99% (active) | 99.4% (active) | -3% | 99% (active) | 99.2% (active)
